8 compounds from PubChem BioAssay (NCI) can be followed below.

Molecules are shown by their SMILES. This is part of a sample that, as a whole, favours compounds with a hit. Of some 83,000 tested, about 20% had one in any assay.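 Method: cells in 96-well plates; compound added at one concentration; 48 h incubation; percent growth measured; values under 10 scored active.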 A number with no mark means an inactive call. The source made the active and inactive calls.

Some test systems named below: NCI-H226 lung; NCI-H322M lung; HOP-62 NSCLC; NCI-H460 lung; HOP-92 NSCLC; NCI-H522 lung; A549/ATCC NSCLC; 786-0 renal; COLO 205 colon; DU-145 prostate; K-562 leukemia; MALME-3M melanoma; MDA-MB-231 breast; RXF 393 renal; SF-268 CNS; SF-295 CNS; SF-539 CNS; UACC-257 melanoma; M14 melanoma.
Common to all, as to experiment: NCI-60 one-dose screen, 48 h (100 = growth as untreated, 0 = no growth, -100 = all killed)
What all share (conditions): 10 µM unless noted

Turning to `CCN1C(=O)N(CC)C2C1NN=c1s/c(=C\c3cccnc3)c(=O)n12` (centres undefined), the growth in the experiment with NCI-H226 lung is 49.7%; with NCI-H322M lung, 47.3%; with HOP-62 NSCLC, 53.4%; in the experiment on NCI-H460 lung, 7.97% (active); in the experiment with HOP-92 NSCLC, 101%; in the experiment on NCI-H522 lung it was 8.92% (active). Besides, the growth with A549/ATCC NSCLC was 27%; in the experiment with 786-0 renal, 41.7%; in the experiment with COLO 205 colon it was 12.3%; in the experiment with DU-145 prostate, 17%; with K-562 leukemia, 9.64% (active); with MALME-3M melanoma, 61.8%. Further, the growth was 46.5% in the experiment with MDA-MB-231 breast; 0.531% (active) with RXF 393 renal; 49.4% in the experiment on SF-268 CNS; 11.9% with SF-295 CNS; -13.3% (active) in the experiment with SF-539 CNS; 68% with UACC-257 melanoma. The growth in the experiment with M14 melanoma is 0.469% (active).

For the compound `Fc1ccc(Nc2nc(NCCNc3ccnc4cc(Cl)ccc34)nc(N3CCOCC3)n2)cc1`, the growth is 94.8% in the experiment with NCI-H226 lung; 73.7% in the experiment on NCI-H322M lung; 85% in the experiment on HOP-62 NSCLC; 34.9% in the experiment with NCI-H460 lung; -5.61% (active) in the experiment on HOP-92 NSCLC; 48.1% in the experiment on NCI-H522 lung. The growth is 55.7% in the experiment with A549/ATCC NSCLC; 53.6% in the experiment on 786-0 renal; -85.7% (active) in the experiment with COLO 205 colon; 75% in the experiment with DU-145 prostate; 1.44% (active) with K-562 leukemia; -63.1% (active) in the experiment with MALME-3M melanoma. Also, the growth in the experiment with MDA-MB-231 breast was 20.1%; in the experiment with RXF 393 renal, 21.3%; in the experiment with SF-268 CNS, 66.6%; in the experiment on SF-539 CNS, 69.3%; with UACC-257 melanoma, -88.8% (active); with M14 melanoma, -42.7% (active).

For the compound `COc1cccc(-c2cc3c(O)cc(C#N)cc3[nH]2)c1`, the growth was 101% in the experiment on NCI-H226 lung; 85.4% in the experiment with NCI-H322M lung; 108% in the experiment on HOP-62 NSCLC; 96.9% in the experiment on NCI-H460 lung; 113% in the experiment with HOP-92 NSCLC; 80.2% in the experiment on NCI-H522 lung. The growth is 94.6% in the experiment with A549/ATCC NSCLC; 90.5% in the experiment on 786-0 renal; 115% in the experiment on COLO 205 colon; 101% in the experiment on DU-145 prostate; 82.5% in the experiment on K-562 leukemia; 100% in the experiment on MALME-3M melanoma. The growth is 73% in the experiment on MDA-MB-231 breast; 112% with RXF 393 renal; 98.9% in the experiment on SF-268 CNS; 90.6% in the experiment on SF-295 CNS; 85.5% in the experiment with SF-539 CNS; 86.9% with UACC-257 melanoma. Besides, in the experiment with M14 melanoma, the growth is 86.6%.

Turning to `C1=Cc2ccccc2N(c2nnc(-c3ccccc3)o2)c2ccccc21`, the growth is 81.7% with NCI-H226 lung; 92.2% in the experiment with NCI-H322M lung; 99.5% in the experiment on HOP-62 NSCLC; 49.8% in the experiment on NCI-H460 lung; 84.7% in the experiment on HOP-92 NSCLC; 92.8% with NCI-H522 lung. The growth was 92.6% in the experiment on A549/ATCC NSCLC; 100% in the experiment with 786-0 renal; 91.3% in the experiment with COLO 205 colon; 105% in the experiment with DU-145 prostate; 67.8% with K-562 leukemia; 109% in the experiment on MALME-3M melanoma. Moreover, the growth in the experiment on MDA-MB-231 breast is 85.5%; in the experiment with RXF 393 renal, 91.1%; in the experiment on SF-268 CNS, 91.7%; in the experiment with SF-295 CNS, 92%; with SF-539 CNS, 103%; in the experiment on UACC-257 melanoma, 111%. In addition, the growth in the experiment on M14 melanoma was 100%.

Turning to `Nc1cccc(-c2nc3sccn3c2-c2ccnc(NCCNS(=O)(=O)c3ccc(C(F)(F)F)cc3)n2)c1`, the growth in the experiment on NCI-H226 lung was 29.3%; with NCI-H322M lung, 42.4%; in the experiment with HOP-62 NSCLC, 49.6%; in the experiment on NCI-H460 lung, 43.5%; in the experiment on HOP-92 NSCLC, -6.13% (active); in the experiment on NCI-H522 lung, 71.6%. For the same compound, the growth with A549/ATCC NSCLC was 30%; with 786-0 renal, 65.5%; with COLO 205 colon it was 58.8%; in the experiment on DU-145 prostate it was 43.4%; with K-562 leukemia, 47.2%; with MALME-3M melanoma, 42.1%. The growth in the experiment on MDA-MB-231 breast is 46%; with RXF 393 renal, 48.7%; in the experiment on SF-268 CNS, 35.5%; in the experiment on SF-295 CNS, 46.6%; in the experiment with SF-539 CNS it was 32%; in the experiment on UACC-257 melanoma, 65%. In the experiment with M14 melanoma, the growth was 53.6%.

As for `O=C1/C(=C/c2ccccc2)CN(C(=O)CCN2CCC(=NO)CC2)C/C1=C\c1ccccc1`, the growth in the experiment on NCI-H226 lung is 104%; in the experiment with NCI-H322M lung it was 34%; in the experiment on HOP-62 NSCLC it was 49.9%; with NCI-H460 lung it was -32.2% (active); in the experiment on HOP-92 NSCLC it was 77.6%; with NCI-H522 lung it was -61.4% (active). Also, the growth was 71.3% in the experiment with A549/ATCC NSCLC; -25.8% (active) in the experiment on 786-0 renal; -46.8% (active) with COLO 205 colon; 16.1% in the experiment on DU-145 prostate; 6.48% (active) with K-562 leukemia; -13.2% (active) in the experiment with MALME-3M melanoma. Further, the growth was -32.1% (active) in the experiment on MDA-MB-231 breast; -71% (active) in the experiment with RXF 393 renal; 7.27% (active) with SF-268 CNS; -10.5% (active) in the experiment on SF-295 CNS; -30.5% (active) in the experiment on SF-539 CNS; 11.3% in the experiment on UACC-257 melanoma. The growth in the experiment on M14 melanoma is 0.212% (active).

Turning to `CN(C)CC(C(=O)c1ccccc1)c1ccccc1` (centres undefined), the growth in the experiment on NCI-H226 lung was 47.4%; with NCI-H322M lung, 106%; in the experiment on HOP-62 NSCLC it was 43.7%; in the experiment with NCI-H460 lung, 79.5%; with HOP-92 NSCLC it was -0.711% (active); with NCI-H522 lung, -77.5% (active). Further, the growth in the experiment on A549/ATCC NSCLC was 71.4%; in the experiment with 786-0 renal, 74%; in the experiment with COLO 205 colon it was -48% (active); in the experiment on DU-145 prostate it was 14.7%; in the experiment with MALME-3M melanoma, 57.7%; in the experiment on MDA-MB-231 breast, 80%. Also, the growth is 54.8% with RXF 393 renal; 5.71% (active) with SF-268 CNS; 93.1% in the experiment on SF-295 CNS; 33.7% in the experiment with SF-539 CNS; 32.7% in the experiment on UACC-257 melanoma; -1.12% (active) with M14 melanoma.

Take `NNc1cccc(/C=C/c2ccccc2)cc1=O`: the growth in the experiment on NCI-H226 lung was 83%; in the experiment on NCI-H322M lung it was 71.1%; with HOP-62 NSCLC, 71.1%; in the experiment with NCI-H460 lung it was 27.5%; in the experiment with HOP-92 NSCLC, 59.8%; in the experiment with NCI-H522 lung it was 57.7%. Besides, the growth in the experiment on A549/ATCC NSCLC is 64.6%; in the experiment on 786-0 renal, 69.1%; in the experiment on COLO 205 colon it was 70.6%; in the experiment with DU-145 prostate, 68.2%; in the experiment on K-562 leukemia, 45.5%; with MALME-3M melanoma, 103%. Further, the growth is 58.1% with MDA-MB-231 breast; 91.9% in the experiment with RXF 393 renal; 57.6% in the experiment on SF-268 CNS; 62.4% with SF-539 CNS; 95.3% in the experiment with UACC-257 melanoma; 61.4% in the experiment with M14 melanoma.
